Screening data deposited in PubChem BioAssay by The Scripps Research Institute Molecular Screening Center.
Most compounds without a hit are left out; they make up all but 4.6% or so of the library.
DAX1 inh-1: inhibitors of DAX1 repression of SF-1 activated StAR promoter; inhibition, % at 6.8 µM; HEK293T StAR-luciferase reporter, SF-1/DAX-1 repression relief; 1.1% of 370,000 active; AID 652010;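 active means inhibition above the mean over all tested compounds plus 3 SD, cut at about 3.6% in these data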;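 further: higher inhibition means more luminescence from relief of DAX-1 repression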
ssDAF-12 act: activators of S. stercoralis DAF-12 nuclear receptor; AID 652126; 1% of 370,000 active; activation, % at 6.8 µM; HEK293 ssDAF-12/GRIP1 lit1-tk-luc reporter, luminescence; % of 3 µM dafachronic acid response;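 active means activation above the mean over all tested compounds plus 3 SD, cut at about 0.9% in these data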
Wee1 degr inh: inhibitors of human Wee1 degradation; HeLa Luc-Wee1K328M stability, luciferase luminescence; 100% = proteasome inhibitor MG132 effect; reporter increase, % at 5 µM; 1.2% of 220,000 active; AID 1321;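 active means activation above the mean of all tested compounds plus 3 SD, set per screening run, cut at about 8.8% in these data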;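 further: cells exposed to compound for 20 h before luminescence read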
DAX1 inh-2: inhibits human nuclear receptor DAX1 | P51843 | HEK293 Gal4-DAX1 luciferase reporter, luminescence | inhibition, % at 6.75 µM | 0.99% of 340,000 active | AID 504766;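 active means inhibition above the mean over all tested compounds plus 3 SD, cut at about 4.2% in these data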;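 further: inhibition shows as a rise in luminescence from relieved DAX1 repression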
Target sequence (P51843 207-470 limits assumed): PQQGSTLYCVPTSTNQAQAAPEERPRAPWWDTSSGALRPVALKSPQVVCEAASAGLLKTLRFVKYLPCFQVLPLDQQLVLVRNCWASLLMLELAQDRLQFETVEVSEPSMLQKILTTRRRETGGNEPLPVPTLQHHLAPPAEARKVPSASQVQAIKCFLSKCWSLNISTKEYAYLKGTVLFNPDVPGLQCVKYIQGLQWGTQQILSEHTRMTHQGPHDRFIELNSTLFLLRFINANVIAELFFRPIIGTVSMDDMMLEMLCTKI
hgDAF12 agonist: agonists of H. glycines DAF-12 nuclear receptor; HEK293 GAL4-hgDAF12 UAS-luciferase reporter, agonist luminescence; normalized to butyrate control; activation, % at 6.8 µM; 1.8% of 370,000 active;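 active means activation above a cutoff set at the mean of all screened compounds plus 3 SD, cut at about 10% in these data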
hcDAF-12 act: activates DAF-12 receptor from parasite H. contortus. activation, % at 6.8 µM. 1.4% of 370,000 active. HEK293 hcDAF-12 lit1-tk-luc reporter, luminescence; 0% DMSO, 100% Δ7-dafachronic acid;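 active means activation above the mean of all tested compounds plus 3 SD, cut at about 5.5% in these data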
LXRb hcDAF ctr: activates human LXR-beta, counter-screen for hcDAF-12 agonists; 3,400 tested, under 10 active; shares compounds with hcDAF-12 act; AID 743027; activation, % at 6.8 µM; HEK293 Gal4-LXR tk-luc reporter, luminescence, 24 h; normalized: DMSO 0%, positive control 100%;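 active means mean percent activation of the reporter above a cutoff set as the average over tested compounds plus their standard deviation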
Target sequence (P55055 whole entry, looked up, the tested form may be a part): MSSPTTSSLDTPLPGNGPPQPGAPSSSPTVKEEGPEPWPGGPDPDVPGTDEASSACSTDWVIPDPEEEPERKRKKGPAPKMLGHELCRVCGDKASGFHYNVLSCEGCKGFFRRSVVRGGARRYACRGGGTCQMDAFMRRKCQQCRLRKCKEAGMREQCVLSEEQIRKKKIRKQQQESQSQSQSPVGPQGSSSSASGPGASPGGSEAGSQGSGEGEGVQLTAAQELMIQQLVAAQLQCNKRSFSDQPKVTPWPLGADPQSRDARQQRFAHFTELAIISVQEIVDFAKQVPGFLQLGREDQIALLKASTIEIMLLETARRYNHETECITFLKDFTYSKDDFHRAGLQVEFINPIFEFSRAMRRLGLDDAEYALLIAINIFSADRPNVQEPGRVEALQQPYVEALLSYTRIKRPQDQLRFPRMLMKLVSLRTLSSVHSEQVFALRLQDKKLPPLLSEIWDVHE
hcDAF12 conf: hcDAF-12 agonism, confirmation assay | AID 743032 | HEK293 hcDAF-12 lit1-tk-luc reporter, luminescence; % of Δ7-dafachronic acid response | activation, % at 6.8 µM | 61% of 3,400 active | shares compounds with hcDAF-12 act;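 active means mean activation across triplicate tests above the threshold derived from the earlier primary screen, cut at about 5.5% in these data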
Large screens that a line does not name were inactive (follow-up assays come after a bar, where shown).

Fc1ccc(C2Nc3cccc4cccc(c34)N2)cc1	hcDAF-12 act 7.1 (no result: Wee1 degr inh) | LXRb hcDAF ctr inactive | hcDAF12 conf inactive
CCN1CCN(CCn2c(=S)[nH]c3ccccc3c2=O)CC1	none
O=C(NCC1(N2CCCCC2)CCCCC1)c1ccc(S(=O)(=O)N2CCCC2)cc1	none
O=C(NCc1ccc(Cl)cc1Cl)Nc1ccccc1	hcDAF-12 act 7.4 (no result: Wee1 degr inh) | LXRb hcDAF ctr inactive | hcDAF12 conf inactive
Cc1cccc(Nc2nc(CC(=O)O)cs2)c1	none
CCOC(=O)c1c(C)oc2c1c(C(c1ccccc1)N1CCOCC1)c(O)c1ccccc12 (centres undefined)	DAX1 inh-1 4.0, ssDAF-12 act 1.0, DAX1 inh-2 4.2, hgDAF12 agonist 13, hcDAF-12 act 11 | LXRb hcDAF ctr inactive | hcDAF12 conf 7.3
NC(C(=O)O)C1ON=C(Cl)C1O (centres undefined)	none (no result: Wee1 degr inh)
C[C@H](O)[C@@H]1C(=O)N2CCc3c([nH]c4ccccc34)[C@@H]2C[C@@H]1N(C)C(=O)Nc1ccc(Br)cc1	none (no result: Wee1 degr inh, DAX1 inh-2)
CC(=O)Nc1ccc(S(=O)(=O)NCCC(=O)NCC2COc3ccccc3O2)cc1 (centres undefined)	none (no result: Wee1 degr inh)
Cc1csc(NC(=O)c2cc3c(s2)CCCC3)n1	hgDAF12 agonist 12, hcDAF-12 act 11 | LXRb hcDAF ctr inactive | hcDAF12 conf 7.0
Cc1ccc(SCc2ccc(C(=O)Nc3nccs3)o2)cc1	none (no result: Wee1 degr inh)
O=C(c1ccc2c(c1)OCO2)N1CCc2ccccc21	ssDAF-12 act 1.1, hcDAF-12 act 7.1 (no result: Wee1 degr inh) | LXRb hcDAF ctr inactive | hcDAF12 conf inactive
Cc1ccc(NC(=S)NC2CCCC2)cc1C	none
O=C(c1ccccc1)C1Oc2ccccc2C2CC(c3cccs3)=NN12 (centres undefined)	hcDAF-12 act 8.3 | LXRb hcDAF ctr inactive | hcDAF12 conf inactive
Clc1ccc2nc(-c3ccc(Br)s3)cn2c1	ssDAF-12 act 1.0, hgDAF12 agonist 11, hcDAF-12 act 15 | LXRb hcDAF ctr inactive | hcDAF12 conf 19
CC(CCN1CCC(C(O)(c2ccccc2)c2ccccc2)CC1)Oc1ccc(OC(F)(F)F)cc1 (centres undefined)	hcDAF-12 act 7.5 (no result: Wee1 degr inh, DAX1 inh-2) | LXRb hcDAF ctr inactive | hcDAF12 conf inactive
O=C(Nc1nc2ncccn2c1-c1ccc(C(F)(F)F)cc1)c1ccccc1	none (no result: Wee1 degr inh, DAX1 inh-2)
Oc1cccc2ccc(/C=C/c3ccccc3Cl)nc12	hcDAF-12 act 7.1 (no result: Wee1 degr inh) | LXRb hcDAF ctr inactive | hcDAF12 conf 6.5
Cc1nc2ccccc2nc1SCC(=O)c1ccccc1	hcDAF-12 act 6.7 | LXRb hcDAF ctr inactive | hcDAF12 conf inactive
N/C(=N\N=C\c1cccc([N+](=O)[O-])c1)c1nonc1N	none (no result: DAX1 inh-2)
O=C1NC[C@H](Cc2ccc(O)cc2)N(C[C@@H]2CCCN2C[C@H](Cc2ccccc2)N2C[C@H](Cc3ccc(O)cc3)N(CC3CCCCCC3)C(=O)C2=O)C1=O	none (no result: Wee1 degr inh, DAX1 inh-2)
CC(=O)Nc1c(Cl)cc(Cl)c2c1Cc1cc(Cl)ccc1-2	none (no result: Wee1 degr inh)
CCC(=O)NNc1ncnc2ccccc12	hcDAF-12 act 6.9 | LXRb hcDAF ctr inactive | hcDAF12 conf inactive
COc1ccc(Cl)cc1/C=C/c1ccc2cccc(O)c2n1	hcDAF-12 act 7.7 (no result: Wee1 degr inh) | LXRb hcDAF ctr inactive | hcDAF12 conf inactive
O=C(Nc1ccccc1Cl)c1ccc(-c2ccccn2)s1	DAX1 inh-2 5.0, hgDAF12 agonist 11, hcDAF-12 act 8.7 | LXRb hcDAF ctr inactive | hcDAF12 conf inactive
CCOC(=O)COc1ccc2c(=O)c(-c3ccccc3)coc2c1	none
Clc1cccc(Nc2nc(-c3cccnc3)cs2)c1	ssDAF-12 act 1.8, DAX1 inh-2 5.4, hgDAF12 agonist 11, hcDAF-12 act 8.9 | LXRb hcDAF ctr inactive | hcDAF12 conf 11
CCOC(=O)C/C(=N\Nc1ncnc2ccccc12)c1ccccc1	hcDAF-12 act 11 (no result: Wee1 degr inh) | LXRb hcDAF ctr inactive | hcDAF12 conf inactive
CC1=C(C(=O)N(C)C)CC(CC(=O)NCC2CCCCC2)C(=O)N1Cc1ccccc1 (centres undefined)	none (no result: Wee1 degr inh)
COc1ccc(-c2nnn3c2Cn2c4ccccc4c(=O)n2[C@@H](C)C3)cc1	none (no result: Wee1 degr inh, DAX1 inh-2)
c1ccc(-c2nc3cc4ccccc4cc3[nH]2)nc1	hcDAF-12 act 8.8 | LXRb hcDAF ctr inactive | hcDAF12 conf 11
O=C([O-])c1cc(-c2ccccc2)cc(-c2ccccc2)[n+]1Cc1ccccc1	none (no result: Wee1 degr inh, DAX1 inh-2)
CN(C)c1ccc(C(=O)OCC(=O)c2cccs2)cc1	DAX1 inh-1 4.2, ssDAF-12 act 1.1, Wee1 degr inh 9.0, hgDAF12 agonist 20, hcDAF-12 act 8.4 | LXRb hcDAF ctr inactive | hcDAF12 conf inactive
CC(C)(C)CN1CCN(CC#Cc2ccccc2)CC1CCO (centres undefined)	hcDAF-12 act 7.5 (no result: Wee1 degr inh) | LXRb hcDAF ctr inactive | hcDAF12 conf inactive
COCCSc1nnc(NC(=O)c2ccc3c(c2)OCO3)s1	none
OCCNC(=S)NCCc1ccccc1	none
C[C@@H]1CCCCO[C@@H](CN(C)C(=O)CCCN(C)C)[C@@H](C)CN([C@H](C)CO)C(=O)c2cc(N(C)C)ccc2O1	none (no result: Wee1 degr inh, DAX1 inh-2)
CC(=O)Nc1cccc(-c2ccnc3c2CC(C(=O)NCc2cccc(Cl)c2)O3)c1 (centres undefined)	none (no result: Wee1 degr inh, DAX1 inh-2)
COc1ccc(-c2cn3cc(Cl)ccc3n2)cc1OC	hcDAF-12 act 8.6 | LXRb hcDAF ctr inactive | hcDAF12 conf inactive
CNC(=O)CSc1ncnc2c1cnn2-c1ccccc1	hcDAF-12 act 7.4 | LXRb hcDAF ctr inactive | hcDAF12 conf inactive
Cc1cc(C)n(-c2ccc(C(=O)OCC(=O)Nc3ccccc3[N+](=O)[O-])cc2)n1	none
CNc1nc(-c2ccccc2)[n+](-c2ccc(C)cc2)s1	ssDAF-12 act 1.1, hcDAF-12 act 11 | LXRb hcDAF ctr inactive | hcDAF12 conf inactive
CC(c1nc2ccccc2[nH]1)n1c(-c2ccncc2)nc2ccccc21 (centres undefined)	none (no result: Wee1 degr inh, DAX1 inh-2)
Cc1ccc(C(=O)Nc2ccc(C(=O)N/N=C/c3c[nH]c4ccccc34)cc2)cc1	hcDAF-12 act 7.3 | LXRb hcDAF ctr inactive | hcDAF12 conf 7.2
COc1ccc(CN[C@@H]2CC[C@@]34CCCN3C(=O)CCC[C@H]4C2)cc1	none (no result: DAX1 inh-1, Wee1 degr inh, DAX1 inh-2)
O=C(NCCN1CCCCCC1)c1ccc(N2CCCC2=O)cc1	none
OCC[C@@H]1C[C@H](O)[C@@H](O)[C@@]2(OCCc3cc(C(F)(F)F)ccc32)O1	none (no result: Wee1 degr inh, DAX1 inh-2)
CCc1nnc2n1N=C(c1ccc(Cl)cc1)CS2	none (no result: Wee1 degr inh)
CC(=O)c1c(CC(=O)O)[nH]n(-c2nc3ccccc3s2)c1=O	hcDAF-12 act 6.6 | LXRb hcDAF ctr inactive | hcDAF12 conf inactive
O=C(CSc1nnc2ccccn12)c1ccc2c(c1)OCCO2	DAX1 inh-1 3.8, hcDAF-12 act 6.6 | LXRb hcDAF ctr inactive | hcDAF12 conf inactive
